The test system of one experiment is EPHB6. To be noted: concentration: 1 μM, replicates: in singlicate; n = 1.
For `O=C(Nc1cccc(-c2nn3ccccc3c2-c2ccnc(Nc3cccc(C(F)(F)F)c3)n2)c1)c1c(F)cccc1F` [GSK292658], the “%Inh” value is on record as 25%.
Consider `CNC(=O)c1ccccc1Nc1nc(Nc2ccc(N3CCOCC3)cc2)ncc1Cl.Cl` [GSK1576028], for which the “%Inh” value is listed as 95.2%.
Turning to `Cl.c1ccc(-c2ccc3c(Nc4ccc5[nH]ncc5c4)ccnc3c2)nc1` [GW440137], the “%Inh” value was 46%.
Regarding `Cl.Cl.NCC(NC(=O)c1cc(-c2ccccc2)c(-c2ccnc3[nH]ccc23)s1)c1ccccc1` (stereo not drawn) [GSK1321561], the “%Inh” value is 2%.
Same read-out and setting: for `COc1cc2c(cc1OCCN1CCNCC1)ncc1c3ccc(C#N)cc3[nH]c21` the value was 55%; for `CCn1c(-c2nonc2N)nc2c(C#CC(C)(C)O)ncc(OCCCCN)c21.O=C(O)C(F)(F)F.O=C(O)C(F)(F)F` [GSK507274], 6%.
With `COc1cc(Nc2nccc(-c3c(-c4cccc(NC(=O)c5c(F)cccc5F)c4)nn4ncccc34)n2)cc(OC)c1OC` [GSK327238], the “%Inh” value worked out at 97.4%.
Turning to `COc1cc(Nc2nccc(N3CCC(NC(=O)Nc4cccc(C(C)=O)c4)C3)n2)cc(OC)c1OC` (stereo not drawn) [GSK1379753], the “%Inh” value was 88%.
Same read-out and setting: as for `CN(C)S(=O)(=O)c1cc(-c2ccc3nccc(-c4cccc(S(N)(=O)=O)c4)c3c2)cnc1N` [GSK1669921], the figure is 25%; as for `COCCOCCOc1cc2ncc3c4ccc(C#N)cc4[nH]c3c2cc1OC`, 56%; as for `Nc1n[nH]c2cnc(-c3ccccc3)cc12` [SB-642124], 0%.
On to `CN1CCN(CCCNc2nccc(-c3c(-c4ccc(F)cc4)nn4cc(C(F)(F)F)ccc34)n2)CC1` [GW621581], for which the “%Inh” value worked out at 26%.
With `Nc1ncnc2c1nc(-c1ccccc1)n2-c1ccccc1` [SKF-97293], the “%Inh” value is given as 16%.
In the case of `Cl.NC(=O)c1cccc(Nc2nccc(Nc3ccc(Oc4c(Cl)cccc4Cl)c(Cl)c3)n2)c1` [GW659009], the “%Inh” value was 32%.
The same measure, in the same setting: for `Cc1ccc(F)c(C(=O)Nc2cccc(-c3nn4ccccc4c3-c3ccnc(Nc4cccc(F)c4)n3)c2)c1F` [GSK361061] the value was 94.3%.
`COc1cccc(-c2ccc3c(NC(=O)C4CC4)n[nH]c3n2)c1` [SB-710903]: the “%Inh” value is 48%.
For the molecule `CC(=O)N1CCN(c2ccc(Nc3nccc(-c4sc(C(C)C)nc4-c4cccc(NS(=O)(=O)c5cccc(Cl)c5)c4)n3)cn2)CC1` [GSK1660437], the “%Inh” value was 97.7%.
The same measure, in the same setting: for `C[C@@H]1CC[C@@H](C(=O)Nc2ccccc2)CN1c1cc(-c2ccc3c(N)n[nH]c3c2)nc(N)n1` [GSK2286062] the value was 14%.
In the case of `Clc1ccc(-c2nn3ncccc3c2-c2ccnc(Nc3ccc4c(c3)OCCO4)n2)cc1` [GW829116], the “%Inh” value is recorded as 65%.
As for `Cc1ccc(C(=O)N2CC[C@@H](O)C2)cc1-n1c(C)cc(OCc2ccc(F)cc2F)c(Br)c1=O`, the “%Inh” value is reported as 92%.
As for `CC(=O)Nc1nc2cnc(Nc3cc(NC(=O)c4cccc(C5(C#N)CC5)c4Cl)ccc3C)nc2s1`, the “%Inh” value worked out at 64%.
Turning to `c1ccc(-c2cnc3nccnn23)cc1` [AH20685], the “%Inh” value is 1%.
Take `CCn1c(-c2nonc2N)nc2c(C#CC(C)(C)O)nc(OC[C@H](N)c3ccccc3)cc21` [GSK943949]: the “%Inh” value is 28%.
Regarding `Cl.Cl.NCC(C(=O)Nc1cc(Br)c(-c2ccnc3[nH]ccc23)s1)c1ccccc1` (stereo not drawn) [GSK1269851], the “%Inh” value was 1%.
In the case of `COc1cccc(C2=C(Nc3ccc(Cl)c(C(=O)O)c3)C(=O)NC2=O)c1` [SB-390769], the “%Inh” value came out at 100%.
Regarding `Cc1cccc(Nc2nc(N[C@H]3CCNC3)ncc2C(N)=O)c1.Cl` [GSK2197149], the “%Inh” value is reported as 0%.

The next experiment concerns ERBB2. The conditions noted are these: concentration: 1 μM, replicates: in singlicate; n = 1.
As for `Cc1ccc(C(=O)Nc2ccc(Nc3ccnc4cc(-c5nccs5)ccc34)cc2O)cc1.Cl` [GW494702], the “%Inh” value turned out to be 42%.
Regarding `CC(C)c1nc(-c2cccc(NS(=O)(=O)c3c(F)cccc3F)c2F)c(-c2ccnc(Nc3ccc(N4CCOCC4)nc3)n2)s1` [GSK2008607], the “%Inh” value was 92.1%.
Regarding `Cl.c1ccc(-c2ccc3c(Nc4ccc5[nH]ccc5c4)ccnc3c2)nc1` [GW440138], the “%Inh” value was 63%.
As to `Nc1ncc(-c2cccnc2)c2scc(-c3ccc4c(c3)CCN4C(=O)Cc3ccccc3)c12` [GSK683281], the “%Inh” value was found to be 1%.
On the same count and under the same terms, for `COc1cc(Nc2nccc(-c3c(-c4cccc(NC(=O)c5c(F)cccc5F)c4)nn4ccccc34)n2)cc(OC)c1OC` [GSK323521] the value was 6%.
The same measure, in the same setting: for `CCc1ccc(-c2ccc3c(c2)-c2c(cnn2C)S(=O)(=O)N3C)cc1` the value was 0%; for `COC(=O)Nc1nc2cc(Oc3ccc(NC(=O)Nc4cc(C(F)(F)F)ccc4F)cn3)ccc2[nH]1.Cl.Cl` [GW681170], 22%; for `Cc1occc1-c1ncc(OC[C@@H](N)Cc2c[nH]c3ccccc23)cc1-c1ccc2[nH]nc(C)c2c1.O=C(O)C(F)(F)F` [GSK682037], 81%.
Take `O=C(Nc1cccc(Oc2ccc3nc(NC(=O)C4CC4)cn3n2)c1)c1ccccc1C(F)(F)F`: the “%Inh” value is reported as 25%.
Still for that read-out and setting: for `CSc1cccc2c(-c3ccncn3)c(-c3ccc(F)cc3)nn12` [GW514786] the value was 34%.
With `COc1cc(Nc2ncc3c(C)nc(-c4cc5ccccc5[nH]4)n3n2)cc(OC)c1OC` [GW869516], the “%Inh” value was 14%.
On to `O=C(Nc1cccc(-c2nn3ccccc3c2-c2ccnc(Nc3cccc(C(F)(F)F)c3)n2)c1)c1c(F)cccc1F` [GSK292658], for which the “%Inh” value is on record as 80%.
On the same count and under the same terms, for `CNC(=O)c1ccccc1Nc1nc(Nc2ccc(N3CCOCC3)cc2)ncc1Cl.Cl` [GSK1576028] the value was 79%.
Regarding `Cl.c1ccc(-c2ccc3c(Nc4ccc5[nH]ncc5c4)ccnc3c2)nc1` [GW440137], the “%Inh” value amounted to 34%.
On to `Cl.Cl.NCC(NC(=O)c1cc(-c2ccccc2)c(-c2ccnc3[nH]ccc23)s1)c1ccccc1` (stereo not drawn) [GSK1321561], for which the “%Inh” value was 58%.
In the case of `COc1cc2c(cc1OCCN1CCNCC1)ncc1c3ccc(C#N)cc3[nH]c21`, the “%Inh” value is recorded as 4%.
For the molecule `CCn1c(-c2nonc2N)nc2c(C#CC(C)(C)O)ncc(OCCCCN)c21.O=C(O)C(F)(F)F.O=C(O)C(F)(F)F` [GSK507274], the “%Inh” value is recorded as 5%.
Regarding `COc1cc(Nc2nccc(-c3c(-c4cccc(NC(=O)c5c(F)cccc5F)c4)nn4ncccc34)n2)cc(OC)c1OC` [GSK327238], the “%Inh” value was found to be 98.6%.
Take `COc1cc(Nc2nccc(N3CCC(NC(=O)Nc4cccc(C(C)=O)c4)C3)n2)cc(OC)c1OC` (stereo not drawn) [GSK1379753]: the “%Inh” value came out at 2%.
As to `CN(C)S(=O)(=O)c1cc(-c2ccc3nccc(-c4cccc(S(N)(=O)=O)c4)c3c2)cnc1N` [GSK1669921], the “%Inh” value amounted to 15%.
Regarding `COCCOCCOc1cc2ncc3c4ccc(C#N)cc4[nH]c3c2cc1OC`, the “%Inh” value was determined as 34%.
In the case of `Nc1n[nH]c2cnc(-c3ccccc3)cc12` [SB-642124], the “%Inh” value was 0%.
`CN1CCN(CCCNc2nccc(-c3c(-c4ccc(F)cc4)nn4cc(C(F)(F)F)ccc34)n2)CC1` [GW621581]: the “%Inh” value turned out to be 0%.
`Nc1ncnc2c1nc(-c1ccccc1)n2-c1ccccc1` [SKF-97293]: the “%Inh” value came to 14%.
Regarding `Cl.NC(=O)c1cccc(Nc2nccc(Nc3ccc(Oc4c(Cl)cccc4Cl)c(Cl)c3)n2)c1` [GW659009], the “%Inh” value is on record as 92.5%.
`Cc1ccc(F)c(C(=O)Nc2cccc(-c3nn4ccccc4c3-c3ccnc(Nc4cccc(F)c4)n3)c2)c1F` [GSK361061]: the “%Inh” value came to 88%.
As to `COc1cccc(-c2ccc3c(NC(=O)C4CC4)n[nH]c3n2)c1` [SB-710903], the “%Inh” value was 51%.
On to `CC(=O)N1CCN(c2ccc(Nc3nccc(-c4sc(C(C)C)nc4-c4cccc(NS(=O)(=O)c5cccc(Cl)c5)c4)n3)cn2)CC1` [GSK1660437], for which the “%Inh” value is recorded as 82%.
Regarding `C[C@@H]1CC[C@@H](C(=O)Nc2ccccc2)CN1c1cc(-c2ccc3c(N)n[nH]c3c2)nc(N)n1` [GSK2286062], the “%Inh” value stood at 44%.
Still for that read-out and setting: as for `Clc1ccc(-c2nn3ncccc3c2-c2ccnc(Nc3ccc4c(c3)OCCO4)n2)cc1` [GW829116], the figure is 32%.
Take `Cc1ccc(C(=O)N2CC[C@@H](O)C2)cc1-n1c(C)cc(OCc2ccc(F)cc2F)c(Br)c1=O`: the “%Inh” value is 36%.
Consider `CC(=O)Nc1nc2cnc(Nc3cc(NC(=O)c4cccc(C5(C#N)CC5)c4Cl)ccc3C)nc2s1`, for which the “%Inh” value worked out at 14%.
With `c1ccc(-c2cnc3nccnn23)cc1` [AH20685], the “%Inh” value is reported as 0%.
With `CCn1c(-c2nonc2N)nc2c(C#CC(C)(C)O)nc(OC[C@H](N)c3ccccc3)cc21` [GSK943949], the “%Inh” value was 12%.
On the same count and under the same terms, as for `Cl.Cl.NCC(C(=O)Nc1cc(Br)c(-c2ccnc3[nH]ccc23)s1)c1ccccc1` (stereo not drawn) [GSK1269851], the figure is 5%.
`COc1cccc(C2=C(Nc3ccc(Cl)c(C(=O)O)c3)C(=O)NC2=O)c1` [SB-390769]: the “%Inh” value is 28%.
Regarding `Cc1cccc(Nc2nc(N[C@H]3CCNC3)ncc2C(N)=O)c1.Cl` [GSK2197149], the “%Inh” value came to 13%.

For the origin of these results see PMC5540273 (PLoS ONE, 2017).
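Note: KINOMEscan kinase panel screen.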
